# DAX1 inh-1: DAX1 (NR0B1) inhibitors on StAR promoter, primary screen, cell-based, luminescence, SF-1 (NR5A1), full-length DAX-1. 370,000 tested, 1.1% active. HEK293T StAR-luciferase reporter, SF-1/DAX-1 repression relief. inhibition, % at 6.8 µM;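 active means inhibition above the mean over all tested compounds plus 3 SD, cut at about 3.6% in these data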;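 further: 0% = DAX-1 cells with DMSO and 100% = cells lacking DAX-1 with DMSO; higher inhibition means more luminescence from relief of DAX-1 repression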
# DAX1 inh-2: DAX1 (NR0B1) inhibitors, primary screen, cell-based, HEK293, Gal4-DAX1, luciferase luminescence | HEK293 Gal4-DAX1 luciferase reporter | inhibition, % at 6.75 µM | 340,000 tested, 0.99% active;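 active means inhibition above the mean over all tested compounds plus 3 SD, cut at about 4.2% in these data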;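 further: 0% = DAX1-transfected cells with DMSO and 100% = empty-vector control cells with DMSO; inhibition shows as a rise in luminescence from relieved DAX1 repression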
# ssDAF-12 act: S. stercoralis DAF-12 nuclear receptor activators, primary screen, cell-based, luminescence, HEK293, GRIP1 co-expression, lit1-tk-luc; HEK293 ssDAF-12/GRIP1 lit1-tk-luc reporter; % of 3 µM dafachronic acid response; activation, % at 6.8 µM; 370,000 tested, 1% active;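 active means activation above the mean over all tested compounds plus 3 SD, cut at about 0.9% in these data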;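 further: 0% = DMSO-only wells and 100% = 3 µM delta7-dafachronic acid wells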
# hcDAF-12 act: H. contortus DAF-12 nuclear receptor activators, primary screen, cell-based, luminescence, HEK293, lit1-tk-luc reporter; HEK293 hcDAF-12 lit1-tk-luc reporter; 0% DMSO, 100% Δ7-dafachronic acid; activation, % at 6.8 µM; 370,000 tested, 1.4% active; AID 652067, 2013;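 active means activation above the mean of all tested compounds plus 3 SD, cut at about 5.5% in these data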;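 further: 100% = response to 3 µM Δ7-dafachronic acid high control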
# hgDAF-12 ag: H. glycines DAF-12 receptor agonists, primary screen, cell-based, luminescence, HEK293, GAL4 fusion, UAS-luciferase | Nuclear hormone receptor DAF-12 (Heterodera glycines), GAL4 fusion | HEK293 GAL4-hgDAF12 UAS-luciferase reporter, agonist luminescence; normalized to butyrate control | activation, % at 6.8 µM | 370,000 tested, 1.8% active;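 active means activation above a cutoff set at the mean of all screened compounds plus 3 SD, cut at about 10% in these data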;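 further: 0% = DMSO wells and 100% = sodium butyrate wells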
# AHR activator: AHR activators, primary screen, cell-based, luminescence, luciferase reporter, human; AHR-responsive luciferase reporter cells; activation, % at 5 µM; 320,000 tested, 2.5% active; in the data active means activation above about 47%;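 further: 0% = vehicle wells and 100% = reference agonist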
# Target sequence (P35869 whole entry, looked up): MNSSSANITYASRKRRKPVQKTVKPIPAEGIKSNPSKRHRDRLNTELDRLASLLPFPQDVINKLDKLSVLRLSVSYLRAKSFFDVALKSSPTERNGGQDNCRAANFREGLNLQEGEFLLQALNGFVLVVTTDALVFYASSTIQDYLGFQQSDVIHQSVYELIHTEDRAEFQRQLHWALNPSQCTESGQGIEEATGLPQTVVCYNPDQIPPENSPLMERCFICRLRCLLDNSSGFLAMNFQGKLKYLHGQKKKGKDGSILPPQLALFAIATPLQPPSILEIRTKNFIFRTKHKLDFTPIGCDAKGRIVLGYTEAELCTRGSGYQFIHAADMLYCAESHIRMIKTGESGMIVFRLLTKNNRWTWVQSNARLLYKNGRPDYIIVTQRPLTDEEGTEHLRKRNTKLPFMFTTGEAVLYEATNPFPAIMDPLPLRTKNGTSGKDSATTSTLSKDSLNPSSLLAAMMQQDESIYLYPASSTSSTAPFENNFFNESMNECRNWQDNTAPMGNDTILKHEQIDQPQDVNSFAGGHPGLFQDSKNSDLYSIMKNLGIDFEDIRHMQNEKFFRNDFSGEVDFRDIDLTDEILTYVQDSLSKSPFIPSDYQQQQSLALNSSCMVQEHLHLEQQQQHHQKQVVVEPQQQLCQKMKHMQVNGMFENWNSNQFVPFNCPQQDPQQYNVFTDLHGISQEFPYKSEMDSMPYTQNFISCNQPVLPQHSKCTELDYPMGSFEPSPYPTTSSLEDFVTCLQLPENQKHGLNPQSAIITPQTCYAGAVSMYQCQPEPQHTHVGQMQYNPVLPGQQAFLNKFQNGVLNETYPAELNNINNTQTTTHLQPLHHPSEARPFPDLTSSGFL
# Starred values were filed as active, the others as inactive; nt = no result shown. Rows were chosen to be rich in hits. Some 5.7% of all compounds tested hit in one or more screens of this group.
SMILES,DAX1 inh-1,DAX1 inh-2,ssDAF-12 act,hcDAF-12 act,hgDAF-12 ag,AHR activator
O=S(=O)(NCC1NCCc2ccccc21)c1ccccc1 (configuration not stated),0,8.3*,-1,1,-2,3
Cc1cccc(OCC(=O)N/N=C/c2ccc3c(c2)OCO3)c1,0,-1,1.2*,0,1,19
Cc1[nH]c2ccccc2c1C(=O)CSc1ccc(F)cc1,0,0,-1,-1,8,37
O=S(=O)(c1ccc(F)cc1)N1CCN(CC2CC3C=CC2C3)CC1 (configuration not stated),0,0,-1,6.5*,0,-3
Cc1ccnc(NC(=O)CNC(=O)c2cccs2)c1,0,4,-1,-1,2,6
COc1ccccc1NC(=O)Cn1nc(C)n2cccc2c1=O,0,0,-1,0,0,3
CS(=O)(=O)Nc1ccc(C(=O)NCCc2ccccc2)cc1,1,2,0,3,11*,3
CN(C)C(=O)c1cc([N+](=O)[O-])cc([N+](=O)[O-])c1N(C)C,0,-2,-1,-2,1,-2
CC(C)(C)NC(=O)NC(=O)COc1ccccc1C#N,3,5.1*,0,2,9,3
CSc1nnc(N2C(=O)C(O)=C(C(=O)c3ccc(C)o3)C2c2ccc(C)cc2)s1 (configuration not stated),2,2,0,5,11*,9
CC1=C(C(=O)O)CC(S(=O)(=O)O)C1(C)C (configuration not stated),3.7*,2,0,0,1,nt
Cc1c(C(=O)NNc2c(Cl)cccc2Cl)n(C)oc1=O,1,6.2*,-1,-2,-2,-2
CC(=O)Nc1c(O)[nH]c2ccccc12,0,0,-1,1,1,11
Cc1nn(-c2ccccc2)nc1C(=O)c1c(C)[nH]n(-c2ccccc2)c1=O,0,0,-1,-1,0,-1
CC(NC(=O)CCc1nnc(Cc2cccc(C(F)(F)F)c2)o1)C1CC1 (configuration not stated),1,1,-2,-1,10*,8
CCOC(=O)CCC(=O)NNC(=O)COc1ccc(C(C)C)cc1Br,0,1,-2,1,1,22
Cc1nc2ccc(NC(=O)C3COc4ccccc4O3)cc2s1 (configuration not stated),2,2,-1,3,12*,2
N/C(=N\OC(=O)c1ccc2c(c1)OCO2)c1ccc(Cl)cc1,0,1,-1,-1,6,6
C=C1CCC[C@]2(C)C[C@H]3OC(=O)C(CN(Cc4ccc(OC)c(OC)c4)CC(C)O)[C@H]3CC12 (some centres not stated),-1,-1,-2,-1,-6,2
COc1cc(NC(=O)c2cc3sccc3n2C)cc(OC)c1,2,2,0,6.0*,10,30
CCn1cc(C(=O)N2CCc3ccccc32)c(=O)c2cc(S(=O)(=O)N3CCOCC3)ccc21,0,-1,0,5.9*,4,9
COc1ccc(C2NC(=O)CS2)cc1OC (configuration not stated),0,1,-1,-1,-2,4
O=C(NCCc1ccccc1)Nc1ccc(Cl)cc1,3,2,1,4,13*,7
COC(=O)c1ccc(N/C=C/C(=O)c2ccccc2)cc1,1,4.5*,0,0,8,-1
CCn1c(=N)n(CC(=O)c2ccco2)c2ccccc21,0,2,-1,1,0,18
SMILES,DAX1 inh-1,DAX1 inh-2,ssDAF-12 act,hcDAF-12 act,hgDAF-12 ag,AHR activator
Cc1cccc(COc2ccccc2C(=O)N(C)CC(=O)Nc2cccc(F)c2)c1,0,0,0,0,-3,0
CC(O)CNC(=O)C1CCN(Cc2ccc(OCc3ccccc3)cc2)CC1 (configuration not stated),1,4,-1,0,7,2
Cc1nc(=O)c(-c2ccccc2)c(C)n1CCCO,-1,0,-1,-2,-2,-1
CC1CCN(C(=O)COC(=O)c2ccc3c(c2)OCCO3)CC1,0,3,0,2,8,-1
Cc1nc(-c2ccc(NC(=O)CC(C)C)cc2)cs1,1,1,-1,4,13*,0
CCOc1ccc2nc(N/C(N)=N/C(=S)Nc3ccc(OC)cc3)nc(C)c2c1,1,0,-2,1,2,64*
O=C(NCCC(=O)N1CCc2ccccc21)c1ccco1,1,1,-1,5.8*,6,4
O=C1c2ccccc2CN2C(=O)c3ccccc3CN12,-1,1,0,0,1,0
Nc1nonc1-n1nnc(C(=O)N/N=C/c2cccc(F)c2)c1CN1CCCC1,-1,2,-1,0,-2,-2
CC(=O)Nc1sc2c(c1C#N)CCCC2,-1,-1,-1,-3,1,8
C=CCn1c(SCC(=O)c2ccc(F)cc2)nnc1-c1ccc2c(c1)OCO2,-1,0,1.3*,-2,-3,1
Cn1c(=O)cc(OCCCC(=O)NCc2cccnc2)c2ccccc21,0,-1,-1,0,-1,-1
O=C(Nc1cnc2ccccc2c1)c1cccc(-n2cnnn2)c1,1,3,0,6.3*,9,59*
CC(O)CNc1nc2sc3c(c2c(=O)n1Cc1ccco1)CCCCC3 (configuration not stated),0,1,0,1,2,8
O=C(Nc1cccc2ccccc12)/C(Cl)=C/c1ccccc1,0,2,0,0,5,68*
CC1CC(=O)Nc2ccccc2N1C(=O)CSc1nnnn1C (configuration not stated),0,0,-1,0,-1,0
Cc1ccc(S(=O)(=O)c2nc(Nc3nccs3)sc2Cl)cc1,-1,0,-1,-2,-2,13
O=C(NCc1csc(-c2cccs2)n1)c1cccc(Cl)c1,0,4.4*,-2,-2,0,8
O=C(C[n+]1ccccc1)N1c2ccccc2Sc2ccccc21,-1,4.5*,-1,-2,-1,-1
CC(Oc1ccc(Br)cc1)c1nc2c3ccccc3nc(=S)n2[nH]1 (configuration not stated),-1,-1,-1,-2,0,3
COCCN(C(=O)COC(=O)C1COc2ccccc2O1)c1c(N)n(Cc2ccccc2)c(=O)[nH]c1=O (configuration not stated),1,0,-1,2,2,1
CCS(=O)(=O)c1ccc2oc(=O)c(/C=C(\O)c3ccc(Cl)cc3)nc2c1,1,-1,-1,-2,3,0
